Five compounds from PubChem BioAssay can be followed below.

Molecules are shown by their SMILES. Activity calls are given as the source filed them.

Assay [1] in a line: binders of probe aFSTL3 on microarray, primary screen, stem cell growth factor project, biochemical, small-molecule microarray, fluorescence 635/667 (AID 1064).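 Also: measures binding of the biotinylated anti-FSTL3 antibody to printed compounds.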 The following applies: higher = more signal.
Assay [2] is described as follows: binders from COS7 lysate, DM2A8 probe, primary screen, torsin A project, cell lysate, small-molecule microarray, fluorescence 635/667 (AID 1065). To be noted: higher = more signal, COS7 lysate expressing mutant human TOR1A.
Assay [3] is described as follows: binders of probe aFGF2 on microarray, primary screen, stem cell growth factor project, biochemical, small-molecule microarray, fluorescence 635/667 (AID 1067).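 Also: measures binding of biotinylated aFGF2 protein to printed compounds on slides; z-score merges feature fluorescence and signal-to-noise across triplicate slides.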 To be noted: higher = more signal.
Assay [4] can be described thus: binders of probe aFGF10 on microarray, primary screen, stem cell growth factor project, biochemical, small-molecule microarray, fluorescence 635/667 (AID 1071).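 Also: score merges 667 nm spot intensity and signal to noise from triplicate slides.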 To be noted: higher = more signal.
Assay [5] addresses Neurogenic locus notch homolog protein 2 (Homo sapiens) (UniProt Q04721). In words: Notch2 binders on small-molecule microarrays, primary screen, biochemical, small-molecule microarray, 635 nm fluorescence, stem cell growth factors (AID 1073). The following applies: Notch2 binding, higher = more signal.
In assay [6] the target is Pro-neuregulin-1, membrane-bound isoform (Homo sapiens) (UniProt Q02297). In words: NRG1 binders on small-molecule microarrays, primary screen, psychiatric disease protein project, biochemical, small-molecule microarray, fluorescence 635/667 (AID 1075).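 Also: score combines 667 nm spot fluorescence with signal to noise.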 The following applies: NRG1 binding, 635 nm fluorescence, higher = more signal.
Sequence of Pro-neuregulin-1, membrane-bound isoform (Homo sapiens) (Q02297 whole entry, looked up, the tested form may be a part, canonical isoform): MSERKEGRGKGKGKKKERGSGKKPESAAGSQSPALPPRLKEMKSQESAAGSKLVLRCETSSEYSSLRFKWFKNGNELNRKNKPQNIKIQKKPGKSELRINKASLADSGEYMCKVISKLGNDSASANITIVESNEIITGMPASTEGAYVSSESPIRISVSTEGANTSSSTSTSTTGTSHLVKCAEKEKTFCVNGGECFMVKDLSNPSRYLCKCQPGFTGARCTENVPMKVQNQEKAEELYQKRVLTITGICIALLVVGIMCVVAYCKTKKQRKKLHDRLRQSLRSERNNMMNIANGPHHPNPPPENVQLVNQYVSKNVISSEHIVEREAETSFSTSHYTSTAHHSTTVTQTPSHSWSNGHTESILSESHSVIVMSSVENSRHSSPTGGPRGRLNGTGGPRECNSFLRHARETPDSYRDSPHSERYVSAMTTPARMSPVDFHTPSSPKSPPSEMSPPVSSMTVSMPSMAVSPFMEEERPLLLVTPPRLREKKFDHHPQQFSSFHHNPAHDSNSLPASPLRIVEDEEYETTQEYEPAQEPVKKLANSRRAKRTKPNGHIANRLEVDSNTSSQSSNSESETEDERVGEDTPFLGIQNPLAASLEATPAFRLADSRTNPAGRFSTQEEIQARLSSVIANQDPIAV
Assay [7] has as its system Neuregulin-1 EGF-like domain. In words: binders of neuregulin-1 EGF-like domain, primary screen, biochemical, small-molecule microarray, 635 nm fluorescence (AID 1081).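 Also: binding of the protein to compounds printed on small-molecule microarray slides.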 To be noted: small-molecule microarray binding, higher = more signal.
Assay [8] can be described thus: FRG1 promoter luciferase signal modulators, primary screen, FRG1 inhibition for FSHD, cell-based, C2C12 myotubes, firefly/Renilla luciferase, luminescence (AID 1084). To be noted: higher = more signal, called active from +8 up or from −8 down.
Assay [9] can be described thus: binders of probe aFST on microarray, primary screen, stem cell growth factor project, biochemical, small-molecule microarray, fluorescence 635/667 (AID 1086).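 Also: score merges 667 nm fluorescence with signal-to-noise of each printed compound spot.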 To be noted: higher = more signal.
Assay [10] can be described thus: binders of probe aHhip on microarray, primary screen, stem cell growth factor project, biochemical, small-molecule microarray, fluorescence 635/667 (AID 1087).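 Also: score merges spot fluorescence at 667nm with spot signal to noise ratio.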 The following applies: higher = more signal.
The test system of assay [11] is PRMT1 (protein arginine N-methyltransferase 1). In words: PRMT1 binders on small-molecule microarrays, primary screen, biochemical, small-molecule microarray, 635 nm fluorescence (AID 1088).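 Also: binding of Prmt1 protein to compounds spotted on small-molecule microarray slides.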 The following applies: small-molecule microarray binding, higher = more signal.
Assay [12] is described as follows: yeast growth modulation, basal conditions, primary screen, YJM789 clinical isolate, OD600, 24 h (AID 1089).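 Also: growth of clinical yeast isolate S. cerevisiae YJM 789 seeded 1000 cells per well; test concentration not given here.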 The following applies: S. cerevisiae YJM789 growth, higher = more signal, called active from +8 up or from −8 down.
Assay [13] can be described thus: fission yeast growth modulation, primary screen, strain 972, OD600, 24 h, no modulator (AID 1090).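 Also: basal condition with compound alone and no growth modifier present; test concentration not given here.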 The following applies: S. pombe 972 growth, higher = more signal, called active from +8 up or from −8 down.
Assay [14] in a line: S. cerevisiae growth modulation with rapamycin, primary screen, strain BY4716, OD600, 96 h (AID 1091). Also: test concentration not given here. To be noted: higher = more signal, called active from +8 up or from −8 down.
The target of assay [15] is Torsin-1A-interacting protein 2 (Homo sapiens) (UniProt Q8NFQ8). In words: LULL1 binders on small-molecule microarray, primary screen, cell lysate, human LULL1 lysate, 635/667 nm fluorescence (AID 1092).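 Also: score merges per-feature 667 nm fluorescence with signal-to-noise.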 The following applies: hLULL1 lysate binding, 635 nm fluorescence, higher = more signal.
Sequence of Torsin-1A-interacting protein 2 (Homo sapiens) (Q8NFQ8 whole entry, looked up): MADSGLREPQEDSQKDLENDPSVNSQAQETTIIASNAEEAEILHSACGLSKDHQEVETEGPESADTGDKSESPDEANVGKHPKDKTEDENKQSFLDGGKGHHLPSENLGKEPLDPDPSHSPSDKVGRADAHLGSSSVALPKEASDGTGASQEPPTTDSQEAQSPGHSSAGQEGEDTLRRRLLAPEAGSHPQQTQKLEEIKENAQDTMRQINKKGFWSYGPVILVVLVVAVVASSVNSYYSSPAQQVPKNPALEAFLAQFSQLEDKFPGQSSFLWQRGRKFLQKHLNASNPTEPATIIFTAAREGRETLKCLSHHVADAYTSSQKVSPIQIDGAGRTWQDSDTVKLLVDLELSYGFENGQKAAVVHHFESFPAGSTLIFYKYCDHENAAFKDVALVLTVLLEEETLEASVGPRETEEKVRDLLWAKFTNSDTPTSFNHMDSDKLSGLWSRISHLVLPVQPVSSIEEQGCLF
Assay [16] is described as follows: E. coli growth modulation, two-sided OD650, primary screen, E. coli filamentation project, strain DRC41, 24 h (AID 1093).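 Also: MC1000 strain lacking acrAB efflux and sulA so SOS filamentation is blocked; test concentration not given here.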 The following applies: OD650, 24 h, higher = more signal, called active from +8 up or from −8 down.
Assay [17] is described as follows: small-molecule microarray binders of probe aLefty2, primary screen, biochemical, biotinylated probe, 635/667 nm fluorescence (AID 1094).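 Also: score merges spot fluorescence near 667 nm with spot signal-to-noise ratio.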 To be noted: higher = more signal.
Assay [18] has as its system Noggin (protein binding on small-molecule microarray). In words: Noggin binders on small-molecule microarray, primary screen, biochemical, 635/667 nm fluorescence (AID 1095).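 Also: score merges 667 nm feature fluorescence with signal to noise over triplicate slides.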 The following applies: 635 nm fluorescence, higher = more signal.
Assay [19] addresses Neurogenic locus notch homolog protein 3 (Homo sapiens) (UniProt Q9UM47). In words: NOTCH3 binders on small-molecule microarray, primary screen, biochemical, 635/667 nm fluorescence (AID 1096). The following applies: NOTCH3 binding, 635 nm fluorescence, higher = more signal.
A short description of assay [20]: small-molecule microarray binders of probe aEGFR, primary screen, biochemical, biotinylated probe, 635/667 nm fluorescence (AID 1097).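 Also: probe is a biotinylated anti-EGFR antibody binding compounds printed on slides; score combines fluorescence near 667 nm and signal to noise of each spot.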 To be noted: higher = more signal.

Sequence of Neurogenic locus notch homolog protein 2 (Homo sapiens) (Q04721 whole entry, looked up, canonical isoform): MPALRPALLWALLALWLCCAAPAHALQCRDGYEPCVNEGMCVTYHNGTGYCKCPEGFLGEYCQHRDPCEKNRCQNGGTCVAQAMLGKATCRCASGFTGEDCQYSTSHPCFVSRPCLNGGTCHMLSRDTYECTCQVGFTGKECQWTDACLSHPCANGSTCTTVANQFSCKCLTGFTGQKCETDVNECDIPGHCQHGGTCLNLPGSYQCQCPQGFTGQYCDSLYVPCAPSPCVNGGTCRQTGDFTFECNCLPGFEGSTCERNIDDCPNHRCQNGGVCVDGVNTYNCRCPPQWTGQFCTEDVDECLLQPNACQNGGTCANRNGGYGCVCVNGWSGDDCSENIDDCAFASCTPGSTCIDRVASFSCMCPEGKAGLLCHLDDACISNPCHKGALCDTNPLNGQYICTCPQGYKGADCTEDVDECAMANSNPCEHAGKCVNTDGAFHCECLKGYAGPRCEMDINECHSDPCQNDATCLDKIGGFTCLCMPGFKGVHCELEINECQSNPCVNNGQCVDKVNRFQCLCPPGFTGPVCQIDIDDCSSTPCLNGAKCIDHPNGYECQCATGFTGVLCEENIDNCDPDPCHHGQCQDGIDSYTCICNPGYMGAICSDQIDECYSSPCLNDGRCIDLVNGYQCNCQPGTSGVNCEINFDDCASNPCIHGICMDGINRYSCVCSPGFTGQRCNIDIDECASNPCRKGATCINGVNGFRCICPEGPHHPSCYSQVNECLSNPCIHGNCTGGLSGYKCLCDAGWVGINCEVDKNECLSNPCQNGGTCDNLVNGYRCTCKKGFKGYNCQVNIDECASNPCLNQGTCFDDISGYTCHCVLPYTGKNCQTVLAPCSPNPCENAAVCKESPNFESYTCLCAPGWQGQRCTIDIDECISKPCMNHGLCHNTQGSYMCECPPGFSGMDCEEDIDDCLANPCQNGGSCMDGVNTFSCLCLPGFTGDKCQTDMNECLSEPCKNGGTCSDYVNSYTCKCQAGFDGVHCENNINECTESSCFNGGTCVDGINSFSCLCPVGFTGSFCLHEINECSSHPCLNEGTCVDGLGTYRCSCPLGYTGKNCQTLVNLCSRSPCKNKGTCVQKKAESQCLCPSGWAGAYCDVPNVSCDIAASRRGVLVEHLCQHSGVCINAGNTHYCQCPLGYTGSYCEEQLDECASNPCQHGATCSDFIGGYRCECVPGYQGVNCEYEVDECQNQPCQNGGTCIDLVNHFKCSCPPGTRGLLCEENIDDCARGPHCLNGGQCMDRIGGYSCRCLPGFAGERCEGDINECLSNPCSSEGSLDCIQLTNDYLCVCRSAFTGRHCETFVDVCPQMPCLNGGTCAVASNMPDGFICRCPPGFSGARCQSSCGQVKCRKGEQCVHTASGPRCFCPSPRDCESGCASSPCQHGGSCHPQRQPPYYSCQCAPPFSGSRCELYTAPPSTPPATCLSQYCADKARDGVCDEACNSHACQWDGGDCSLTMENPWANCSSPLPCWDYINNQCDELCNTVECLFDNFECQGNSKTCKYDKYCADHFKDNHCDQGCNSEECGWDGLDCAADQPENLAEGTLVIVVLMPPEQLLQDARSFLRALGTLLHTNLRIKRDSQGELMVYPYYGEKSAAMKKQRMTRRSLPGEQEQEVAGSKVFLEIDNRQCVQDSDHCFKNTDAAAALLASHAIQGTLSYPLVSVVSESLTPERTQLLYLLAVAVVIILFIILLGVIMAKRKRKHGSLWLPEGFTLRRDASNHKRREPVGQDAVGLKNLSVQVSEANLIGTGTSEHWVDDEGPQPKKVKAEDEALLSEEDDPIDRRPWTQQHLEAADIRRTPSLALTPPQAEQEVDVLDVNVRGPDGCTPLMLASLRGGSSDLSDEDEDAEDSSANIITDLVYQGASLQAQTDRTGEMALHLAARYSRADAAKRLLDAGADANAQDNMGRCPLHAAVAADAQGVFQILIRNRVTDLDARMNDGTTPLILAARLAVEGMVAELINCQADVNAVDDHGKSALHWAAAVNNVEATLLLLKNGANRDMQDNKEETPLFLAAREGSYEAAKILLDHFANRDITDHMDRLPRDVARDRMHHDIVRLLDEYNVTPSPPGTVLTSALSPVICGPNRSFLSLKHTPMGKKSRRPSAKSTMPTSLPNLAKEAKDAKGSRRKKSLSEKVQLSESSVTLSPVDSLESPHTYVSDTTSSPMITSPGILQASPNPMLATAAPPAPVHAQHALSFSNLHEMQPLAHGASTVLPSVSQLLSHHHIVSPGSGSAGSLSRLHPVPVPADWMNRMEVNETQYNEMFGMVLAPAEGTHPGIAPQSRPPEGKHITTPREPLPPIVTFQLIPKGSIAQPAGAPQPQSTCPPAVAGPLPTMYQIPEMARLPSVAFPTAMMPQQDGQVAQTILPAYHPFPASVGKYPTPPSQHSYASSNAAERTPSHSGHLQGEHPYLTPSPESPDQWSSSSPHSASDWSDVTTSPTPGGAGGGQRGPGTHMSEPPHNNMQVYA

`CC(=O)NCCCC[C@@H]1NC(=O)[C@H]2C[C@@H](C(=O)NCCCCCN)[C@@H](c3cccc(OCCO)c3)N2C1=O`: the composite z-score in assay [1] is -0.0485; in assay [2] it was 0.107; in assay [3], 0.0661; in assay [4], 0.792; in assay [5], 0.831; in assay [6], 1.09. The composite z-score was 0.581 in assay [7]; 0.547 in [9]; 0.758 in [10]; 0.907 in assay [11]; 2.23 in [15]; -0.097 in assay [17]. Also, the composite z-score in assay [18] is 0.559; in [19] it was 0.275; in assay [20], -0.0155. The z-score in assay [8] was -0.549 (inactive); in assay [12], -1.51 (inactive); in assay [13], -0.0234 (inactive); in assay [14], -0.883 (inactive); in [16], 1.56 (inactive).
Take `C[N+](C)(C)CCCC[C@@H]1NC(=O)[C@@H]2C[C@H](C(=O)NCCCCCNC(=O)CS)[C@H](c3cccc(OCCO)c3)N2C1=O`: the composite z-score in assay [1] is -0.129; in assay [2], 0.5; in assay [3], 0.0402; in assay [4], 0.294; in assay [5], 0.151; in [6], 0.634. Also, the composite z-score in assay [7] was 1.21; in [9], -0.0763; in assay [10] it was 0.138; in assay [11], 0.749; in assay [15], 0.743; in [17], 0.115. Further, the composite z-score was 0.505 in assay [18], -0.296 in assay [19] and 0.0338 in assay [20]. Also, the z-score in assay [8] is -0.669 (inactive); in [12], 0.539 (inactive); in assay [13], -0.879 (inactive); in assay [14], 0.378 (inactive); in assay [16], 0.906 (inactive).
As for `COC(=O)C(CC#Cc1ccc2c(c1)[C@]1(C(=O)N2)[C@H](c2ccc(OCCO)cc2)N2[C@H](c3ccccc3)[C@H](c3ccccc3)OC(=O)[C@H]2[C@@H]1C(=O)O)C(=O)OC`, the composite z-score in assay [1] worked out at 0.915; in assay [2] it was 0.831; in assay [3] it was 0.102; in [4] it was 0.727; in assay [5] it was 0.85; in assay [6], 2.03. The composite z-score in [7] came out at 1.26; in [9], 1.37; in assay [10], 0.398; in assay [11], 1.53; in assay [15], 3.1; in assay [17], 0.607. Further, the composite z-score in [18] was determined as 0.612; in assay [19], 0.822; in [20] it was 0.374. The z-score is -0.434 (inactive) in assay [8]; 2.49 (inactive) in assay [12]; -0.0363 (inactive) in [13]; -0.881 (inactive) in assay [14]; 1.95 (inactive) in assay [16].
`COc1ccccc1CN1C(=O)c2ccccc2[C@@]2(Cc3ccccc3N(C3CC3)C2=O)[C@@H]1c1ccc(CO)cc1`: the composite z-score in [1] was -0.262; in [2], -0.804; in [3] it was -0.107; in assay [4], 0.0106; in assay [5], -0.461; in assay [6], 0.937. The composite z-score in assay [7] was -0.0422; in [9], 0.0845; in [10] it was -0.164; in assay [11] it was 0.0943; in [15], 0.861; in [17] it was -0.0699. The composite z-score in [18] is -0.2; in assay [19], -0.473; in assay [20], -0.181. For the same compound, the z-score in assay [8] is -0.223 (inactive); in assay [12], -0.245 (inactive); in assay [13] it was -0.384 (inactive); in assay [14] it was -2.24 (inactive); in assay [16] it was -0.134 (inactive).
With `CCCc1cc2c(n1Cc1ccc(OC)cc1)C(C)C1CN(C(=O)c3ccccc3)C(C)(C(=O)OC)C21` (stereo not given), the composite z-score in assay [1] stood at 1.24; in assay [2], 0.575; in assay [3], 0.354; in assay [4] it was 0.345; in assay [5] it was 1.59; in [6] it was 1.81. For the same compound, the composite z-score in assay [7] is 1.2; in assay [9], 1.14; in [10] it was -0.127; in assay [11], 1.34; in assay [15], 3.37; in assay [17] it was 0.8. For the same compound, the composite z-score is -0.758 in assay [18], 1.05 in assay [19] and 0.389 in assay [20]. In addition, the z-score in assay [8] is -0.0832 (inactive); in assay [12], 0.461 (inactive); in assay [13], 0.815 (inactive); in assay [14], 1.64 (inactive); in [16], -1.21 (inactive).
